Data published in PubChem BioAssay AID652104 (National Center for Advancing Translational Sciences (NCATS), 2013).
Out of some 410,000 compounds screened, about 7,200 (1.8%) were called active. Not shown: some 7% with an inconclusive outcome. The sample as a whole holds a higher share of actives than the screen did. Values without a mark were called inactive. Calls come from the whole dose curve; as a rule, active = well fitted activation curve with a large enough effect; inconclusive = small, poorly fitted or top-dose-only effect, or another doubt; inactive = no such curve, though single readings can be large or run the other way.

Assay: qHTS of TDP-43 Inhibitors; note: nearly all actives have a fitted effect of over 50% in size; for growth rescue (activation): % of control where 0% means no effect
Conditions: TDP-43 expressing yeast growth rescue, BacTiter-Glo, 24 h; series mostly up to 46.1 µM; growth rescue (activation): at the top concentration
Summary of the method: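 Yeast cells expressing TDP-43 under galactose induction are exposed to compounds for 24 hr at 30 deg C. BacTiter-Glo luminescence measures growth, so protective compounds score as activators.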
Potency is the fitted concentration of half-maximal effect.

Row | Compound | growth rescue (activation) | Potency
1 | Cc1c(Cl)cccc1NC(=O)Cn1cc(C(=O)c2cccs2)c2ccccc21 | 22.8% | –
2 | CCOC(=O)c1ccc(NC(=O)c2c(NCc3cccs3)sc3c2CCCC3)cc1 | 29.4% | –
3 | Cc1ccc(C)c(Cn2c(C(=O)O)c(CNCc3cccs3)c3ccccc32)c1 | 15.9% | –
4 | Cc1cccc(NC(=O)Cn2cc(S(=O)(=O)Cc3ccccc3Cl)c3ccccc32)c1 | 14.7% | –
5 | Nc1c(C(=O)c2cccs2)sc2nsc(SCCN3CCCCC3)c12 | -31% | –
6 | COc1ccc(OC)c(C(=O)c2ccc(Cl)cc2)c1 | – | 12.6 µM (active)
7 | COc1cc(CNC(=O)c2cc3n(n2)CCCN(Cc2cccc(F)c2)C3=O)cc(OC)c1OC | 11.2% | –
8 | Cc1ccc(CSc2nc3ccsc3c(=O)n2CCC(C)C)cc1 | 10.6% | –
9 | O=C(CNC(=O)Cc1ccccc1)NCC(=O)OCC(=O)c1ccccc1Cl | -11.4% | –
10 | N#Cc1ccc(C2=CC(=O)C[C@H](c3ccc(Cl)cc3)C2)cc1 | – | 17.8 µM (active)
11 | CCOc1cccc(CNC(=O)c2ccc(N3CCCC3)c(NC(=O)Nc3ccccc3CC)c2)c1 | 14.4% | –
12 | COC(=O)c1ccc2nc(-c3ccc(F)cc3)c(Cc3ccc(C)cc3)n2c1 | 25.1% | –
13 | FC(F)Oc1ccccc1NC(=S)Nc1cccc(Cl)c1Cl | – | 17.8 µM (active)
14 | Cc1nnc(C)n1-c1ccc(C(=O)Nc2cccc(Br)c2)cc1 | 3.68% | –
15 | CCN(Cc1ccccc1)Cc1c(O)ccc2c(=O)c(-c3ccc(Cl)cc3Cl)coc12 | -19.7% | –
16 | CC1(c2nnc(-c3ccncc3)o2)CC(c2cccnc2)=NO1 (configuration not stated) | 6.56% | –
17 | O=C(NCCc1ccc(Cl)cc1)c1ccc2nc(CCc3ccccc3)oc2c1 | 11.6% | –
18 | CN(C)c1ccc(-c2nnc(-c3cccnc3)o2)cc1 | – | 10 µM (active)
19 | CCOc1ccc(C(=O)NC2CCN(CC(=O)NCc3cccs3)CC2)cc1 | -6.15% | –
20 | O=C(c1ccc(CN2CCOCC2)cc1)N1CCN(c2ccccc2F)CC1 | 3.14% | –
21 | CC(C)Cn1c(-c2ccc(S(=O)(=O)N3CCOCC3)cc2)csc1=Nc1cc(Cl)ccc1Cl | 11.8% | –
22 | Nc1ccc2c(c1)C(O)c1ccc(Cl)cc1-2 (configuration not stated) | – | 20 µM (active)
23 | CCSc1nnc(NC(=O)c2cc(=O)c3cc(C)c(C)cc3o2)s1 | 21.7% | –
24 | Cc1cc(C)nc(-n2ncc3c2CC(c2ccc(C(C)C)cc2)CC3=O)n1 (configuration not stated) | – | 28.2 µM (active)
25 | CCOc1ccc(S(=O)(=O)N2CCN(C(=S)NCC3CCCO3)CC2)cc1 (configuration not stated) | -4.84% | –
26 | CC(=O)Nc1cccc(-c2cc(NC(C)=O)c3ncc(-c4ccccc4)n3c2)c1 | 29.7% | –

Row | Compound | growth rescue (activation) | Potency
27 | CC(Cc1cccs1)N(Cc1ccc(Cl)cc1)C(=O)c1ccncc1 (configuration not stated) | – | 35.5 µM (active)
28 | O=C(c1cccc2ccccc12)N1CCN(c2ccccc2F)CC1 | – | 12.6 µM (active)
29 | CCc1ccccc1N(C)C(=O)C1CCCN(c2ncnc3onc(-c4ccc(F)cc4)c23)C1 (configuration not stated) | 13.9% | –
30 | CCC1CCCCN1Cc1c(O)ccc2c(=O)c(Oc3ccccc3Cl)c(C(F)(F)F)oc12 (configuration not stated) | 19.5% | –
31 | COc1ccc(C2Sc3ccccc3NC3=C2C(=O)c2ccccc23)c(OC)c1OC (configuration not stated) | 0% | –
32 | CCOc1ccc(CNC(=O)c2cc(-c3ccc(Cl)s3)nc3ccccc23)cc1 | 22.8% | –
33 | Cn1c(=O)c([N+](=O)[O-])c(Oc2ccccc2)c2ccccc21 | 17.6% | –
34 | COc1cccc(-c2cnc3c(NC(C)=O)cc(-c4cccc(NC(C)=O)c4)cn23)c1 | 0% | –
35 | CCOc1ccc(N(CC)S(=O)(=O)N2CCCC(C(=O)NCc3ccc(Cl)cc3)C2)cc1 (configuration not stated) | -15.1% | –
36 | CC1=C(c2ccc(C)c(C)c2)S(=O)(=O)NC1=NCc1ccccc1Cl | -4.02% | –
37 | Cc1cc2c(cc3c(SCc4cccc(Cl)c4)nnc(C)n32)o1 | – | 20 µM (active)
38 | CCn1c(=S)[nH]c2sc3c(c2c1=O)CCCCC3 | 7.77% | –
39 | COc1ccc(OCCn2cc(C(=O)C3CCCCC3)c3ccccc32)cc1 | -3.37% | –
40 | COc1ccc(OCC(=O)NCCS(=O)(=O)N2CCN(c3ccc(F)cc3)CC2)cc1 | -10.2% | –
41 | CCc1nc2nc(C)cc(Nc3ccc(F)c(Cl)c3)n2n1 | 24.6% | –
42 | Cc1ccccc1CSCCNC(=O)C1CCN(S(=O)(=O)Cc2ccccc2)CC1 | 16.1% | –
43 | O=C(Cn1cc(SCc2ccccc2)c2ccccc21)N1CCCCC1 | 0% | –
44 | CC1CCN(Cc2nc(-c3ccc(Cl)cc3)no2)CC1 | -5.38% | –
45 | CC(C)(C)OC(=O)N1CCN(C(=O)c2[nH]c(C(F)(F)F)nc2-c2ccccc2)CC1 | -9.17% | –
46 | CCCNC(=O)C1(C)CCN1C(=O)C1(c2ccccc2)CC1 (configuration not stated) | 17.1% | –
47 | Cc1ccc(S(=O)(=O)N2CCCc3cc(NS(=O)(=O)c4cc(C)ccc4C)ccc32)cc1 | 0% [at 9.22 µM] | –
48 | CCOC(=O)C1CCN(c2ncnc3c2c(-c2ccccc2)cn3-c2cccc(C)c2)CC1 | 14.6% | –
49 | CN(Cc1ccccc1)C(=O)c1cn(C)c2ccc(S(=O)(=O)N(C)C3CCCCC3)cc2c1=O | 1.58% | –
50 | COc1cccc(NC(=O)C2CCN(c3cc(C)nc4c(-c5ccc(Cl)cc5)c(C)nn34)CC2)c1 | 1.98% | –
51 | O=C(CSc1ccc(-c2ccccn2)nn1)Nc1ccccc1 | – | 28.2 µM (active)
52 | Cc1cccc(C(=O)N2CCc3cc(CNC(=O)Cc4ccc(F)cc4)ccc32)c1 | 20.6% | –

Row | Compound | growth rescue (activation) | Potency
53 | O=C(C(=O)N1CCC(c2ccccc2)CC1)c1ccccc1 | – | 12.6 µM (active)
54 | CCOc1ccccc1CNC(=O)c1ccc2c(c1)nc1n2CCC(C)C1 (configuration not stated) | -3.83% | –
55 | CCN(CC)c1ccc(NS(=O)(=O)c2cc(-c3cc(C)no3)ccc2C)c(C)c1 | -14.9% | –
56 | CCOC(=O)c1c(S(=O)(=O)NCC(=O)Nc2ccc(Cl)c(C(F)(F)F)c2)c(C)n(C)c1C | -5.08% | –
57 | Cc1nc(NC(=O)C2CCCCC2)sc1C | – | 12.6 µM (active)
58 | CC1CCN(C(=O)c2ccc(S(=O)(=O)Cc3cc(F)ccc3F)c([N+](=O)[O-])c2)CC1 | – | 11.2 µM (active)
59 | Cc1coc(C)c1C(=O)CC1(O)C(=O)N(C)c2ccc(Cl)cc21 (configuration not stated) | -11.5% | –
60 | CCCc1ccc(OCC(=O)NNC(=S)NC(=O)c2ccco2)cc1 | – | 3.98 µM (active)
61 | Cc1ccccc1-n1nc(SCC(=O)O)sc1=S | 7.29% | –
62 | Cc1ccc2c(c1)c1ncnc(N3CCc4ccccc4C3)c1n2C | – | 22.4 µM (active)
63 | Cc1cccc(Oc2c([N+](=O)[O-])c(=O)n(C)c3ccccc23)c1 | – | 11.2 µM (active)
64 | CCOC(=O)CN1C(=O)C(O)(CC(=O)c2ccccn2)c2ccccc21 (configuration not stated) | 9.65% | –
65 | O=C(CSc1ccc(C(F)(F)F)cc1[N+](=O)[O-])NCCOc1ccccc1 | -13.2% | –
66 | COc1cc(OC)c(NC(=O)c2nc(-c3ccncc3)no2)cc1Cl | 5.65% | –
67 | CCC(C(=O)Nc1cc(OC)ccc1OC)n1c(=O)c(C(F)(F)F)nc2ccccc21 (configuration not stated) | 3.29% | –
68 | COc1ccccc1NC(=O)c1oc2ccccc2c1NC(=O)C(C)C | 15.9% | –
69 | CCOC(=O)c1ccc(NC(=O)Cn2cc(S(=O)(=O)Cc3ccccc3F)c3ccccc32)cc1 | 19% | –
70 | CCCCC(=O)OC1=CN(Cc2ccccc2)S(=O)(=O)c2ccccc21 | 1.17% | –
71 | O=C(Nc1ccccc1C(F)(F)F)c1cc(-c2ccc(O)cc2)on1 | – | 12.6 µM (active)
72 | CCCOc1ccc(C(=O)Nc2ccc3oc(-c4cccc(Cl)c4Cl)nc3c2)cc1 | 11.7% | –
73 | O=C(Nc1nc2c(s1)CCCC2)c1ccccc1F | 22.7% | –
74 | CCOc1ccc(CCNC(=O)c2ccc3c(c2)sc2nc(-c4ccc(F)cc4)cn23)cc1OCC | 19.4% | –
75 | CN1C(=O)c2[nH]nc(-c3ccc(F)cc3)c2C1c1ccccn1 (configuration not stated) | -14.3% | –
76 | O=C(C1CCN(c2nnc(-n3cccc3)s2)CC1)N1CCc2ccccc2C1 | – | 35.5 µM (active)
77 | CCCCC(CC)CNC(=O)C1CCN(S(=O)(=O)c2cccc3nsnc23)CC1 (configuration not stated) | -7.96% | –
78 | COc1ccccc1C(=O)Nc1cccc(C(=O)N2CCOCC2)c1 | -30.7% | –

Row | Compound | growth rescue (activation) | Potency
79 | S=c1[nH]nc2c3c4c(sc3ncn12)CCCC4 | – | 4.47 µM (active)
80 | Cc1ccc2cccc(NC(=O)C(C)Oc3ccc(C)c(C)c3)c2n1 (configuration not stated) | 20% | –
81 | Cc1cccc(N2CCN(C(=O)CCn3c(=O)c4cccn4c4cccnc43)CC2C)c1 (configuration not stated) | 0% | –
82 | Cc1cccn2c(=O)c(C(=O)NC(C)c3ccccc3)cnc12 (configuration not stated) | 7% | –
83 | CC(C)(C)NC(=O)Cn1cnc2cc([N+](=O)[O-])ccc2c1=O | 12.4% | –
84 | CC(=O)C1=C(C)NC(=O)NC1c1ccc2c(c1)OCO2 (configuration not stated) | -15% | –
85 | COc1ccc(CN2CN(C(C)C)CSC2=S)cc1 | -6.51% | –
86 | COc1ccc(CN2CCc3nc(Nc4ccccc4)ncc3C2)c(OC)c1OC | 9.73% | –
87 | O=C(CSc1nc(Nc2ccc(F)c(F)c2)c2ccccc2n1)c1ccc(Cl)cc1 | 14.9% | –
88 | COc1ccc(-n2nnnc2CNC(=O)c2ccc3ccccc3c2)cc1 | – | 20 µM (active)
89 | COCCNC(=O)CSc1c(C)cnc2c1c(=O)n(C)c(=O)n2C | 12.2% | –
90 | Cc1c(-c2nc(-c3ccc4c(c3)OCO4)no2)nnn1-c1ccc(Br)cc1F | 13.5% | –
91 | O=C(NNc1nc(N2CCCC2)nc(N2CCCC2)n1)c1ccccc1 | 5.54% | –
92 | CCOc1ccc(N(Cc2ccccc2)C(=O)c2nc(S(C)(=O)=O)ncc2Cl)cc1 | – | 17.8 µM (active)
93 | CCN1CCN(c2ncnc3c2cnn3-c2ccc(C)c(C)c2)CC1 | -11.6% | –
94 | CCOC(=O)c1cc(-c2ccccc2)n(-c2cccc(C(=O)Nc3cc(OC)cc(OC)c3)c2)c1C | 13.5% | –
95 | CCOc1ccc(CNC(=O)c2cc(=O)[nH]c3ccc(S(=O)(=O)N4CCCCC4)cc23)cc1 | 0% | –
96 | Cc1ccccc1NC(=O)c1c(NC(=O)c2ccccc2F)sc2c1CCC(C)C2 (configuration not stated) | 18.8% | –
97 | O=C(c1ccc(Cl)nc1)N1CCN(S(=O)(=O)c2ccc3c(c2)OCCO3)CC1 | 5.83% | –
98 | CCOc1ccccc1NC(=O)Cn1c2ncccc2c(=O)n1-c1ccc(C)c(C)c1 | 0% | –
99 | COC(=O)c1sc2ncccc2c1-n1c(C)ccc1C | 22.8% | –
100 | CCOC(=O)c1cc2c(=O)n3ccccc3nc2n(CC2CCCO2)c1=NC(=O)c1ccc(C(C)(C)C)cc1 (configuration not stated) | 3.37% | –
101 | O=C1c2ccccc2S(=O)(=O)N1CC(O)Cn1c2ccccc2c2ccccc21 (configuration not stated) | – | 11.2 µM (active)
102 | COc1ccc(-n2c(SC)nc3sc4c(c3c2=O)CCN(C(C)=O)C4)cc1 | -5.38% | –
